Results filed as inconclusive are left out. The source made the active and inactive calls.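 The calls were made as follows, unless noted: active = viability at or under a set limit in both replicates, limit being median viability minus 3 SD (cut at about 48% in these data, passing the limit was not always enough); inconclusive = at or under the limit in just one replicate; inactive = at or above the limit in both replicates.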
Key:
[1] = Her2 expression decrease, cell viability multiplex – SKBR3 breast tumor cells, AlphaScreen, ATP viability, primary screen (AID 461;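 active = Her2 level under about 52% in both replicate screens, with viability over 70% of control, limit read from the data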;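 as to Her2 level: lower value means less Her2 protein in the cells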;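 as to viability: percent of carrier control wells set as 100% viability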); conditions: SKBR3 Her2 protein level, 18-24 h, measured here: SKBR3 viability, ATP luminescence, at 10 µM
[2] = biological target: Receptor tyrosine-protein kinase erbB-2 (Homo sapiens) (UniProt P04626); assay: as above; conditions: 18-24 h, at 10 µM, stronger effect = lower value
Receptor tyrosine-protein kinase erbB-2 (Homo sapiens), sequence (P04626 whole entry, looked up): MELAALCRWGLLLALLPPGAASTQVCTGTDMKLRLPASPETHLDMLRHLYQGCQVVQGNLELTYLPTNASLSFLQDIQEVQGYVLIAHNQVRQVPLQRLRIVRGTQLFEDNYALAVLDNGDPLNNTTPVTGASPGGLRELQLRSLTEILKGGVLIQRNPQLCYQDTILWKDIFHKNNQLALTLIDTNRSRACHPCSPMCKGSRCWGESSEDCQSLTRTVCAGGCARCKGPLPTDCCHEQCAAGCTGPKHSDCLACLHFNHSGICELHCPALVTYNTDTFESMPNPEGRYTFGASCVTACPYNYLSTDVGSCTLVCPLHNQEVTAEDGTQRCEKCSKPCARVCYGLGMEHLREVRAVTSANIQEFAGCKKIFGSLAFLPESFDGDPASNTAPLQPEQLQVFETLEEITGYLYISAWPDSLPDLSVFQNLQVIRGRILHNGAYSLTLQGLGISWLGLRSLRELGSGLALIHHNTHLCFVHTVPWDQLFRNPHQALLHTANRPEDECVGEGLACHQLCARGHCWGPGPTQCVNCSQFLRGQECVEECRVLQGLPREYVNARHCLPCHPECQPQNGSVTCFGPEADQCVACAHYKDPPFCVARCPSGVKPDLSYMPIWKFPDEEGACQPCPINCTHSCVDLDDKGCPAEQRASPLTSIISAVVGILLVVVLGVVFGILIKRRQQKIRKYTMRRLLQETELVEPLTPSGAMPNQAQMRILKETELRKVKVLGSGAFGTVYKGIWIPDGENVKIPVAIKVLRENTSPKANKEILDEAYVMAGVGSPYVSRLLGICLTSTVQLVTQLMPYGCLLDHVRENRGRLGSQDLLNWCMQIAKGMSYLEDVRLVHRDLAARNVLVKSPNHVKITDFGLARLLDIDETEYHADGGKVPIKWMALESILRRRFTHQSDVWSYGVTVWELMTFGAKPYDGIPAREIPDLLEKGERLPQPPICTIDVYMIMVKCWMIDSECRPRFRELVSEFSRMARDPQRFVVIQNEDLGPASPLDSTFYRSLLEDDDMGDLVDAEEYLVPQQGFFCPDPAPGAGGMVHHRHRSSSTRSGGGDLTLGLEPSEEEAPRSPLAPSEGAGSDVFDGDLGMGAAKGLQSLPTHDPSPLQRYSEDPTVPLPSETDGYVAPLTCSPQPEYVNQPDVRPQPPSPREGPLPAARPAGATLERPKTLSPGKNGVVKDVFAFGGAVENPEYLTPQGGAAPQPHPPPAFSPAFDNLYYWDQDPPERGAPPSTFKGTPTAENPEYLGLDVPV

[3] = reduced viability of SK-BR-3 breast cancer cells – cell-based, 24 h, human, pilot screen (AID 572;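 active = viability at or below 10% of carrier control in both of two separate runs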;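 also: compound exposure lasted between 18 and 24 h rather than exactly 24 h; 100% = carrier-treated control wells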); conditions: SK-BR-3 viability, CellTiter-Glo luminescence, at 10 µM, stronger effect = lower value
[4] = HUVEC growth inhibition – cell-based, human, primary screen (AID 575;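 active = viability at or below 30% in both replicate assays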;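 also: 100% = median of untreated cell wells with 0.1% DMSO on each plate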); conditions: HUVEC proliferation, CellTiter-Glo luminescence, 72 h; at 10 µM; stronger effect = lower value
[5] = H69AR cell proliferation blockers – human, duplicate replicates, primary screen (AID 580); conditions: H69AR lung tumor cells viability, ATP luminescence, 72 h; at 10 µM; stronger effect = lower value;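 also: 100% = mean luminescence of untreated wells and 0% = no signal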
[6] = MRP1 drug-resistance reversers in H69AR cells – cell-based, doxorubicin co-treatment, pilot screen (AID 601;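 active = viability loss from added drug above about 55%, and viability with drug at most 40%, in both replicates, limit read from the data, passing the limit was not always enough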); conditions: CellTiter-Glo, 72 h, at 10 µM; for differential viability (reversal): stronger effect = higher value
[7] = yeast transport mutant growth inhibition pilot in 384-well plates, post-Golgi transport modulator project (AID 636; in the data active = inhibition above about 31%); conditions: absorbance 615 nm, about 18 h, stronger effect = higher value
[8] = growth suppression of yeast trafficking mutant, preliminary HTS, modulators of trafficking downstream of Golgi apparatus project, 1536-format plate, OD 615 nm (AID 637; in the data active = inhibition above about 30%); conditions: yeast transport mutant growth, absorbance 615 nm, 18 h; stronger effect = higher value
[9] = S. cerevisiae growth inhibition in permissive medium (OD615), pilot counter-assay for S. cerevisiae lifespan shortening project, permissive growth control (AID 705;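 active = growth inhibition above 25% in both replicates, a cutoff set 3 SD above the mean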); conditions: OD615, 24 h, at 10 µM, stronger effect = higher value
[10] = S. cerevisiae growth inhibition in restrictive medium, OD615, pilot screen, restrictive growth control, yeast lifespan reduction project (AID 706;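 active = growth inhibition above a set limit, 3 SD over mean compound inhibition, in both replicates, cut at about 43% in these data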;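 also: modified DeaD lifespan yeast strain shifted to restrictive glucose medium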); conditions: OD615, 48 h, at 10 µM, stronger effect = higher value
[11] = doxorubicin toxicity protection in MRP-1 cells – H69AR cells, CellTiter-Glo, duplicate, MRP-1 activator project, pilot screen (AID 807;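 active = viability increase at or above a cutoff of the median across tested compounds plus 3 SD, cut at about 8.5% in these data, passing the limit was not always enough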;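 also: compound pretreatment 18-22 h then 72 h combined with doxorubicin; 0% = doxorubicin alone and 100% = vehicle without doxorubicin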); conditions: H69AR viability with doxorubicin, CellTiter-Glo luminescence; at 10 µM; stronger effect = higher value
[12] = viability of HCT116 without oncogenic beta-catenin – human colon tumor cells, pilot screen (AID 823;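 active = cell viability at or below a set limit in both duplicate runs, the limit being the all-compound median minus 4 SD, cut at about 23% in these data, passing the limit was not always enough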;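 also: 0% = wells killed by 20 µM Hyamine and 100% = untreated DMSO cell wells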); conditions: HCT116 beta-catenin knockout viability, CellTiter-Glo, 60 h; at 10 µM; stronger effect = lower value
[13] = viability of PTEN-null HCT116 cells – cell-based, HCT116 clonal line, CellTiter-Glo, pilot screen (AID 824;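 active = viability at or below 27.92% in each of two runs, the all-compound median minus 4 SD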;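 also: 0% = 20 µM Hyamine control and 100% = vehicle cell control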); conditions: HCT116 PTEN-deleted viability, 60 h, at 10 µM, stronger effect = lower value
[14] = RAM pathway blockade in budding yeast – dse1pr::URA3 reporter, 5-FOA selection, pilot screen (AID 869;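 active = inhibition over a set limit, the all-compound mean plus 3 SD, in both replicate runs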;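 also: 0% = DMSO wells with no growth and 100% = 10 µM 1-NA-PP1 with full growth; RAM network block rescues cells from 5-FOA so hits raise OD615 growth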); conditions: S. cerevisiae dse1pr::URA3 5-FOA growth, OD615, 2 d; at 10 µM; stronger effect = higher value; strain carries analog-sensitive mutant Cbk1 kinase
[15] = RAM signaling pathway blockade in yeast – S. cerevisiae, Pdr1DBD-CYC8 efflux-inhibited sensitized strain, primary screen (AID 1298;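 active = RAM network inhibition above 8.4% in each of two replicates, 3 SD over the compound average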;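 also: 0% = DMSO untreated cells without growth and 100% = 10 µM 1-NA-PP1 full growth; higher means more yeast growth rescued from 5-FOA killing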); conditions: S. cerevisiae cbk1-as DSE1-URA3 strain, 5-FOA growth OD615, 2 d; at 50 µM; stronger effect = higher value
[16] = H69AR cells + 2 uM doxorubicin, measured here: viability with 2 uM doxorubicin, stronger effect = lower value
[17] = H69AR cells, compound alone cytotoxicity

Compound | viability [1] [%] | Her2 level [2] | viability [3] | viability [4] | viability [5] | differential viability (reversal) ([6]; H69AR cells + 2 uM doxorubicin) | viability [6, 16] [%] | viability [6, 17] [%] | inhibition [7] | inhibition [8] | growth inhibition [9] | growth inhibition [10] | viability increase [11] | viability [12] | viability [13] | inhibition [14] | RAM network inhibition [15]
O=C1C2C3C=CC(C3)C2C(=O)N1c1cccc(N2C(=O)C3C4C=CC(C4)C3C2=O)n1 (stereo not given) | 91 | 100% (inactive) | 91% (inactive) | 109% (inactive) | 93.4% (inactive) | -4.17% (inactive) | 97.6 | 93.4 | -4.73% (inactive) | 4.75% (inactive) | -12% (inactive) | -11.8% (inactive) | -0.89% (inactive) | 104% (inactive) | 104% (inactive) | 3.84% (inactive) | 5.46% (inactive)
COc1cccc(-c2nc3n(n2)C(c2cccs2)C(C(=O)Nc2cccnc2)=C(C)N3)c1 (stereo not given) | 78 | 79% (inactive) | 78% (inactive) | 83.2% (inactive) | 101% (inactive) | -5.46% (inactive) | 107 | 101 | -2.93% (inactive) | -0.67% (inactive) | -13.1% (inactive) | -6.04% (inactive) | -2.26% (inactive) | 87.2% (inactive) | 93% (inactive) | -0.145% (inactive) | 5.84% (inactive)
CCC(=O)Nc1cccc(Br)c1 | 114 | 116% (inactive) | 114% (inactive) | 113% (inactive) | 95.4% (inactive) | -2.25% (inactive) | 97.7 | 95.4 | -4.4% (inactive) | -8.06% (inactive) | -9.21% (inactive) | 2.72% (inactive) | -0.82% (inactive) | 96.4% (inactive) | 85.5% (inactive) | -0.04% (inactive) | -0.05% (inactive)
O=C(c1cc(C2CC2)on1)N1CCN(C(c2ccccc2)c2ccccc2)CC1 | 84.5 | 95.5% (inactive) | 84.5% (inactive) | 113% (inactive) | 87.7% (inactive) | -6.88% (inactive) | 94.6 | 87.7 | 0.9% (inactive) | -0.83% (inactive) | -17.5% (inactive) | -18.4% (inactive) | 2.29% (inactive) | 90.9% (inactive) | 76.8% (inactive) | 0.66% (inactive) | 7.26% (inactive)
Cc1nnc(N2C(=O)C(O)=C(C(=O)c3ccco3)C2c2ccc(F)cc2)s1 (stereo not given) | 99 | 98.5% (inactive) | 99% (inactive) | 120% (inactive) | 99.6% (inactive) | 8.77% (inactive) | 90.9 | 99.6 | -3.46% (inactive) | 1.67% (inactive) | -13.9% (inactive) | -28.6% (inactive) | -1.63% (inactive) | 106% (inactive) | 101% (inactive) | 0.21% (inactive) | 0.57% (inactive)
O=C(NCCSc1c[nH]c2ccccc12)c1ccco1 | 112 | 93.5% (inactive) | 112% (inactive) | 64.5% (inactive) | 65.1% (inactive) | -25.6% (inactive) | 90.6 | 65.1 | -4.8% (inactive) | 0% (inactive) | -5% (inactive) | -2.81% (inactive) | -6.06% (inactive) | 102% (inactive) | 91.6% (inactive) | 1.83% (inactive) | 0.88% (inactive)
COc1ccc(NC(=O)NCCN2C(=O)C3C4C=CC(C4)C3C2=O)cc1 (stereo not given) | 96 | 91% (inactive) | 96% (inactive) | 100% (inactive) | 101% (inactive) | 3.28% (inactive) | 97.5 | 101 | -1.33% (inactive) | 0.33% (inactive) | -5.58% (inactive) | 10.4% (inactive) | -0.53% (inactive) | 99.1% (inactive) | 94.5% (inactive) | 1.5% (inactive) | -1.15% (inactive)
COCCn1c(SCC(=O)Nc2ccc3c(c2)OCCO3)nc2c(c1=O)SC(C)C2 (stereo not given) | 95 | 110% (inactive) | 95% (inactive) | 108% (inactive) | 84.4% (inactive) | -21.9% (inactive) | 106 | 84.4 | -1.07% (inactive) | -2% (inactive) | -6.57% (inactive) | -5.1% (inactive) | -1.19% (inactive) | 102% (inactive) | 95.8% (inactive) | 1.71% (inactive) | -0.11% (inactive)
O=C(Nc1ccc2c(c1)OCCO2)NC1CCCCC1 | 126 | 98.5% (inactive) | 126% (inactive) | 89.5% (inactive) | 85.9% (inactive) | 3.18% (inactive) | 82.7 | 85.9 | -4.27% (inactive) | -1.13% (inactive) | -1.73% (inactive) | 4.4% (inactive) | -0.85% (inactive) | 86.8% (inactive) | 85.5% (inactive) | 1.55% (inactive) | -0.57% (inactive)
Cc1c(NC(=O)c2ccc(Br)o2)c(=O)n(-c2ccccc2)n1C | 91 | 96% (inactive) | 91% (inactive) | 89.2% (inactive) | 91.2% (inactive) | 5.07% (inactive) | 86.1 | 91.2 | -5.06% (inactive) | -1.67% (inactive) | -11.6% (inactive) | -4.15% (inactive) | 0.9% (inactive) | 97.7% (inactive) | 103% (inactive) | 1.59% (inactive) | 2.23% (inactive)
CC1CCC(NC(=O)Cn2ncc3ccccc32)CC1 (stereo not given) | 106 | 108% (inactive) | 106% (inactive) | 107% (inactive) | 95.5% (inactive) | 7.93% (inactive) | 87.6 | 95.5 | -3.47% (inactive) | -8% (inactive) | -9.46% (inactive) | 1.29% (inactive) | -0.27% (inactive) | 97.9% (inactive) | 100% (inactive) | 1.21% (inactive) | 1.78% (inactive)
CC(=O)C1=C(C)Nc2ncnn2C1c1cccc(OCc2ccccc2)c1 (stereo not given) | 102 | 104% (inactive) | 102% (inactive) | 115% (inactive) | 88.6% (inactive) | -5.64% (inactive) | 94.2 | 88.6 | -4% (inactive) | 1.5% (inactive) | -3.25% (inactive) | -0.16% (inactive) | -0.76% (inactive) | 92.4% (inactive) | 93.5% (inactive) | 1.94% (inactive) | 4.69% (inactive)
Cn1nnnc1SCC(=O)N1CCN(c2ccccc2)CC1 | 94.5 | 122% (inactive) | 94.5% (inactive) | 97.4% (inactive) | 87.7% (inactive) | 8.86% (inactive) | 78.8 | 87.7 | 1.92% (inactive) | -6.33% (inactive) | -0.355% (inactive) | -1.68% (inactive) | -0.97% (inactive) | 93.1% (inactive) | 99.6% (inactive) | 0.735% (inactive) | 1.14% (inactive)
CN(C1CCCCC1)S(=O)(=O)c1ccc(S(=O)(=O)N2CCN(CCC#N)CC2)cc1 | 89.5 | 92.5% (inactive) | 89.5% (inactive) | 98.5% (inactive) | 103% (inactive) | 27.9% (inactive) | 74.8 | 103 | -2.27% (inactive) | 4.26% (inactive) | -11.3% (inactive) | -3.55% (inactive) | -1.47% (inactive) | 97.2% (inactive) | 91.5% (inactive) | 0.805% (inactive) | 1.41% (inactive)
COCCNC(=O)CN(C)S(=O)(=O)c1ccc(Br)cc1 | 113 | 98% (inactive) | 113% (inactive) | 97.5% (inactive) | 104% (inactive) | 5.54% (inactive) | 98.2 | 104 | -6.27% (inactive) | -3.23% (inactive) | -11.6% (inactive) | -5.76% (inactive) | -2.09% (inactive) | 98.7% (inactive) | 98.4% (inactive) | 0.87% (inactive) | 3.01% (inactive)
CC(NC(=O)c1noc2c1CCCCC2)c1ccccc1 (stereo not given) | 85.5 | 93.5% (inactive) | 85.5% (inactive) | 89.1% (inactive) | 110% (inactive) | 18.1% (inactive) | 91.7 | 110 | -3.59% (inactive) | -2% (inactive) | -16.4% (inactive) | -14.1% (inactive) | 1.66% (inactive) | 100% (inactive) | 102% (inactive) | -0.27% (inactive) | 1.85% (inactive)
CCC1CCCCN1C(=O)CSc1nnc(-c2ccc(OC)cc2)o1 (stereo not given) | 98 | 102% (inactive) | 98% (inactive) | 99.8% (inactive) | 87.6% (inactive) | -6.46% (inactive) | 94.1 | 87.6 | -3.6% (inactive) | -9.34% (inactive) | 7.74% (inactive) | 54.4% (active) | -1.66% (inactive) | 95.5% (inactive) | 95.7% (inactive) | 2.38% (inactive) | 1.19% (inactive)
CCOC(=O)c1ccccc1NC(=O)c1ccc2c(=O)n3c(nc2c1)CCCCC3 | 87.5 | 84.5% (inactive) | 87.5% (inactive) | 84.9% (inactive) | 84.4% (inactive) | -9.15% (inactive) | 93.5 | 84.4 | -4.53% (inactive) | 0.67% (inactive) | -5.51% (inactive) | -0.78% (inactive) | -1.73% (inactive) | 82.5% (inactive) | 81.2% (inactive) | 1.7% (inactive) | 18.8% (active)
CCN1CCN(Cc2ccc(NC(=O)Nc3ccccc3)cc2)CC1 | 82 | 106% (inactive) | 82% (inactive) | 82.5% (inactive) | 88.7% (inactive) | -0.57% (inactive) | 89.3 | 88.7 | 2.82% (inactive) | 0.33% (inactive) | -11.3% (inactive) | -11.3% (inactive) | 0.37% (inactive) | 103% (inactive) | 98.7% (inactive) | 1.09% (inactive) | 1.93% (inactive)
Cc1cc(C)n(-c2ccc(N3CCOCC3)nn2)n1 | 108 | 99% (inactive) | 108% (inactive) | 98.1% (inactive) | 89.5% (inactive) | -4.32% (inactive) | 93.8 | 89.5 | 0% (inactive) | 0% (inactive) | 1.14% (inactive) | 10.2% (inactive) | -0.17% (inactive) | 103% (inactive) | 101% (inactive) | 0.245% (inactive) | -0.52% (inactive)
